Screens: PubChem BioAssay, several laboratories
CCHF vOTU inh-1: CCHFV vOTU protease inhibition; inhibition, % at 11.5 µM; Pep-AMC fluorescence; 370,000 compounds, 0.55% hits; note: 0% = vehicle wells with enzyme and 100% = no enzyme wells
PrPC surface inh: inhibitors of human cell surface prion protein PrPC | TR-FRET read-out | 370,000 compounds, 0.43% hits | inhibition, % at 13.8 µM; in the data active = inhibition above about 24%; note: 0% = median of the test wells and 100% = reference compound wells
PriA SSB inh: K. pneumoniae PriA-SSBct interaction inhibition | AlphaScreen SSBct-PriA binding, biotinylated peptide | AID 1272365 | 430,000 compounds, 0.6% hits | inhibition, % at 33 µM; in the data active = inhibition mostly above about 37%, no sharp cut-off; inactive = mostly below about 20%;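 note: plate controls were negative control peptide for no effect and reference peptide for full effect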
TcdB GH inh: inhibitors of Clostridioides difficile toxin B glycohydrolase. P18177. TcdB glycohydrolase enzymatic assay, plate reader. inhibition, % at 9.99 µM. 350,000 compounds, 0.24% hits. AID 652162; in the data active = inhibition above about 10%
DUSP3 inh: blocks human VHR1 dual specificity phosphatase; P51452; 290,000 compounds, 0.52% hits; recombinant VHR phosphatase, pNPP absorbance; AID 1654; inhibition, % at 13.3 µM; in the data active = inhibition above about 50%
Target sequence (P51452 whole entry, looked up): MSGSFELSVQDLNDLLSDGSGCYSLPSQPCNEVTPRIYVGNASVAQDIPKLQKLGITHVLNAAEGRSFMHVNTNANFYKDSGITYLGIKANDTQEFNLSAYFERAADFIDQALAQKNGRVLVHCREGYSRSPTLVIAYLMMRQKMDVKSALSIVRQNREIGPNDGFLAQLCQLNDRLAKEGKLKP
Vc quorum ag: inducers of Vibrio cholerae quorum light production without autoinducers. V. cholerae BH1578 lux reporter, luminescence, 6 h. activation, % at 18.7 µM. 350,000 compounds, 0.16% hits; in the data active = activation mostly above about 9.7%, no sharp cut-off
CCHF vOTU inh-2: CCHFV vOTU protease inhibition, confirmation; shares compounds with CCHF vOTU inh-1; Recombinant CCHFV vOTU, Pep-AMC fluorescence; inhibition, % at 11.5 µM; 1,900 compounds, 17% hits
* = called active by the depositor. Rows were chosen to be rich in hits. Some 1.5% of all compounds tested hit in one or more screens of this group. Cut-off read from the data, not from the text of the source, unless noted: active = inhibition above about 30%; inactive = the rest.

For COc1ccc(S(=O)(=O)C(CNC(=O)c2cc(Cl)ccc2[N+](=O)[O-])c2cccs2)cc1 (centres undefined) the results were PriA SSB inh 4.
For COc1ccc(S(=O)(=O)NCC(c2ccco2)N2CCc3ccccc3C2)cc1 (centres undefined) the results were CCHF vOTU inh-1 35*, PrPC surface inh -4, PriA SSB inh -6, TcdB GH inh 2, Vc quorum ag 1 and CCHF vOTU inh-2 -7.
COc1ccc(CNC(=O)Nc2ccc3c(c2)C(=O)NCC3)cc1OC was read as PriA SSB inh -3.
COc1ccc(N2C(=O)[C@@H]3[C@H](C2=O)[C@H]2c4ccccc4C=CN2[C@@H]3C(=O)Nc2ccccc2)cc1 was read as CCHF vOTU inh-1 9, PrPC surface inh 8, PriA SSB inh 2, DUSP3 inh 8 and Vc quorum ag 0.
Screening Cc1cc(NS(C)(=O)=O)c(=O)n(Cc2cccc(C(F)(F)F)c2)c1 returned CCHF vOTU inh-1 31*, PrPC surface inh 0, TcdB GH inh 0, Vc quorum ag inactive and CCHF vOTU inh-2 -25.
Screening CCN(CC)c1nc2ccccc2[nH]c1=O returned CCHF vOTU inh-1 4, PrPC surface inh 3, PriA SSB inh -9, TcdB GH inh 2, DUSP3 inh 16 and Vc quorum ag -1.
`CCCCCc1c(-c2ccc(Cl)cc2)ncn1CCc1ccccc1OC` gave CCHF vOTU inh-1 37*, PrPC surface inh 11, TcdB GH inh 0 and CCHF vOTU inh-2 8.
For O=C(C1CCC(=O)N(C2CCCC2)C1)N1CCN(Cc2cccc(F)c2)CC1 (centres undefined) the results were CCHF vOTU inh-1 25, PrPC surface inh -2, PriA SSB inh -7, TcdB GH inh 0, DUSP3 inh -15 and Vc quorum ag inactive.
Screening Nc1c2c(=O)[nH]c(O)cc2nn1-c1ccccc1 returned CCHF vOTU inh-1 63*, PrPC surface inh -8, PriA SSB inh -12, TcdB GH inh 0, Vc quorum ag -5 and CCHF vOTU inh-2 -11.
CCS(=O)(=O)c1ccc(O)c(NC(=O)c2cc(-c3ccccn3)nc3ccccc23)c1 was read as CCHF vOTU inh-1 32*, PrPC surface inh -5, PriA SSB inh 6, TcdB GH inh 2, Vc quorum ag -4 and CCHF vOTU inh-2 -17.
`CCOC(=O)c1c(S(=O)(=O)NCC(=O)NCc2ccc(C)cc2)c(C)n(C)c1C` gave CCHF vOTU inh-1 42*, PrPC surface inh 3, PriA SSB inh -2, TcdB GH inh -4, DUSP3 inh -14, Vc quorum ag 0 and CCHF vOTU inh-2 -12.
`Cc1ccc(C(=O)N/N=C/c2ccc([N+](=O)[O-])s2)cc1` gave CCHF vOTU inh-1 12, PrPC surface inh -27, DUSP3 inh 20 and Vc quorum ag inactive.
For O=c1[nH]cnc2c1cnn2-c1cccc(Cl)c1 the results were PriA SSB inh -11.
For O=C(c1c[nH]c2ccccc12)N1CCN(CC(O)C2CC2)CC1 (centres undefined) the results were PriA SSB inh -8.
`CN(C)c1cccc(C(=O)NCC2(c3ccsc3)CCCC2)c1` gave PriA SSB inh 21.
For CCCCCCCCN1C(=O)[C@@H](CC(=O)NCc2ccccc2)C[C@@]2(C(=O)OC)C1=C[C@H](C(C)C)O[C@@H]2C1CC1 the results were CCHF vOTU inh-1 39*, PrPC surface inh 7 and CCHF vOTU inh-2 12.
Screening COC(=O)C1=C(C)N(Cc2ccccc2C(F)(F)F)C(=NCc2ccc(C(F)(F)F)cc2)NC1c1cccc(C(F)(F)F)c1 (centres undefined) returned CCHF vOTU inh-1 19, PrPC surface inh 1 and TcdB GH inh 1.
c1ccc2c(c1)NCC1CCCN21 (centres undefined) was read as CCHF vOTU inh-1 37*, PrPC surface inh -14, PriA SSB inh 10, TcdB GH inh -4, DUSP3 inh 44, Vc quorum ag 0 and CCHF vOTU inh-2 -1.
Screening COc1ccc(C2(c3ccc(OC)cc3)NC(=O)N(CC(=O)N(C)C3CCC(C)CC3)C2=O)cc1 (centres undefined) returned CCHF vOTU inh-1 30*, PrPC surface inh 4, PriA SSB inh -18, TcdB GH inh -1, Vc quorum ag -1 and CCHF vOTU inh-2 2.
For Cc1nc(-[n+]2nc(-c3ccncc3)nn2-c2ccccc2)sc1C the results were CCHF vOTU inh-1 44*, PrPC surface inh -3, TcdB GH inh 0 and CCHF vOTU inh-2 -4.
